PubChem BioAssay (NCI)
Compounds without any hit were thinned out: in the full panel of roughly 83,000, 20% have a hit.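 The test compound was applied at a single concentration to cells in 96-well plates for 48 hours, and percent growth was recorded.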 Unmarked numbers belong to inactive results. The source made the active and inactive calls. The calls were made as follows: active = growth percent below 10; inactive = the rest.

The molecules below were run on NCI-H23 lung (assay: NCI-60 one-dose screen, 48 h (100 = growth as untreated, 0 = no growth, -100 = all killed)). Details: 10 µM unless noted.

Which growth does the source give for `CC/C(=C(\c1ccc(Cl)cc1)c1ccc(OCCN2CCCCC2)cc1)c1ccc(O)cc1` here?
The growth was 47.6%.

`CCOC(=O)c1[nH]cc2c1CCc1sc(Nc3ccccn3)nc1-2` was tested. Which growth did it give?
Its growth is 66.7%.

`COc1cc(-c2ccc(-c3ccc(C(=N)N)cc3)s2)cc(OC)c1OC` was tested. Which growth did it give?
The growth was 84.4%.

With `CN(C)c1ccc([C@@H](C(=O)Nc2cccc([N+](=O)[O-])c2)N(C(=O)c2cc3ccccc3[nH]2)c2cccc([N+](=O)[O-])c2)cc1` as the molecule, how does the growth read?
Its growth is 97.5%.

How did the growth turn out when `Cc1cccc(NC(=O)N/C(N)=N/c2nc3ccccc3s2)c1` was run?
Its growth is 40.9%.

With `CN(C)c1ccc(/C=N\NC(=O)c2ccc3nc(-c4ccc(Cl)cc4)[nH]c3c2)cc1` as the molecule, how does the growth read?
The growth was 61.4%.

How did the growth turn out when `C=C1SC(=Nc2ccccc2Cl)N(C(=O)c2sc3ccccc3c2Cl)C1(C)C` was run?
Its growth is 36.7%.

`CC[C@@H](C(=O)[C@@H](C)[C@@H](O)[C@H](C)[C@@H]1O[C@@H]([C@@H](CC)C(=O)ONC(=O)c2ccccc2O)CC[C@@H]1C)C1O[C@]2(C=CC(=O)[C@]3(CC[C@@](C)([C@H]4CC[C@](O)(CC)[C@H](C)O4)O3)O2)[C@H](C)C[C@@H]1C` (stereo partly drawn) was tested. Which growth did it give?
The growth was 23.1%.

For `Cc1ccc(NC(=O)c2cc3ccccc3cc2O)c(C)c1`, which growth is on record?
Its growth is 71.9%.

`CCN(CC)CCOc1ccc2c(-c3ccccc3)c(-c3ccc(OC)cc3)c(=O)oc2c1` was tested. Which growth did it give?
Its growth is 70.3%.

For `CCOC(=O)C1=C(CC(O)c2ccc(OC)cc2OC)NC(=O)NC1c1ccccc1` (stereo not drawn), which growth is on record?
Its growth is 103%.

Which growth does the source give for `COc1nc(/C=C\Nc2ccc3c(c2)OCCOCCOCCOCCO3)nc(OC)n1` here?
The growth was 85.7%.

For `Cc1c(O)cc(-c2cnc(N/N=C/c3ccccc3)s2)c(O)c1C`, which growth is on record?
The growth was 97.7%.

`CCCCO[C@@H]1C=C2[C@H]3CC(C)(C)C(=O)C[C@]3(C(=O)O[C@@H]3O[C@H](CO[C@@H]4O[C@H](CO)[C@@H](OC5OC(C)C(O)C(O)C5O)[C@H](O)[C@H]4O)[C@@H](O)[C@H](O)[C@H]3O)CC[C@@]2(C)[C@]2(C)CC[C@H]3C(C)(C)C(=O)CC[C@]3(C)[C@@H]12` (stereo partly drawn) was tested. Which growth did it give?
The growth was 60.3%.

For `O=CN1N=C(c2cccc(Nc3ccnc4cc(Cl)ccc34)c2)CC1c1ccc(Cl)cc1` (stereo not drawn), which growth is on record?
Its growth is 1.81% (active).

`CCCCCCCCn1ccc2cc(NC(=O)CN3CCN(c4cc(C)nc(Cl)n4)CC3)ccc21` was tested. Which growth did it give?
Its growth is 81.7%.

Which growth does the source give for `O=C1Nc2ccccc2/C1=N/N1C(=O)CN(CCCl)C1=O` here?
The growth was 100%.

`CCOc1ccc(/C=C/C(=O)c2cccc(OCCCOc3cccc(C(=O)/C=C/c4ccc(OCC)cc4)c3)c2)cc1` was tested. Which growth did it give?
Its growth is 83.9%.

Which growth does the source give for `C=C1C(=O)O[C@H]2[C@H]1CC/C(COC(=O)NCc1ccc(Cn3c(=O)sn(-c4ccc(I)cc4)c3=O)cc1)=C\CC[C@@]1(C)O[C@@H]21` here?
The growth was 94.8%.

`O=C1/C(=C/c2c[nH]c(=O)[nH]c2=O)SC(=S)N1Cc1ccccc1` was tested. Which growth did it give?
The growth was 96.4%.

`Nc1nc(N(Cc2ccccc2)c2ccccc2)c2cn[nH]c2n1` was tested. Which growth did it give?
Its growth is 81.7%.

Which growth does the source give for `CC(C)NS(=O)(=O)/N=C1\NC(=O)NC1=C(Cl)Cl` here?
The growth was 101%.

Which growth does the source give for `COc1cc2c(cc1OCCCN1CCN(C(=S)SCCC(C#N)(c3ccccc3)c3ccccc3)CC1)N=C[C@@H]1CCCN1C2=O` here?
Its growth is -46.7% (active).

For `O=c1cc(CP(=O)(O)O)c2cc(O)c(-c3ccccc3)cc2o1`, which growth is on record?
The growth was 101%.

How did the growth turn out when `O=S(=O)(Nc1ccc2ccccc2c1)c1ccc(-c2cnc(C3CC3)o2)cc1` was run?
Its growth is 41.1%.

For `N=C(N)c1ccc(OCCSCCOc2ccc(C(=N)N)cc2)cc1`, which growth is on record?
Its growth is 36.2%.

Which growth does the source give for `Fc1ccc(/C=C/[C@@H]2C[C@@H](F)CCO2)cc1` here?
Its growth is 104%.

With `COC(=O)[C@@]12CC=C(C)[C@]3(C[C@H](c4ccoc4)OC3=O)[C@H]1C=C[C@@H](O)[C@@]2(O)C(=O)OC` as the molecule, how does the growth read?
Its growth is 100%.

Which growth does the source give for `O=c1oc2c(cc1-c1ccccc1)c(=O)[nH]c1ccccc12` here?
Its growth is 95.8%.

With `COc1ccc(C/C(C)=C(\c2ccc(O)cc2)c2ccc(OCCN3CCCCC3)cc2)cc1` as the molecule, how does the growth read?
The growth was 90.1%.

Which growth does the source give for `CNC(=O)c1cc(Oc2ccc3c(c2)sc2nc(-c4ccc(NC(=O)[C@@H](NC(=O)OC)C(C)C)cc4)cn23)ccn1` here?
Its growth is 77.6%.

`Nc1[nH]nc2nc(-c3ccccc3)n3c4ccccc4nc3c12` was tested. Which growth did it give?
Its growth is 99.9%.

With `N#Cc1ccccc1-c1ccc(CN2C(=O)S/C(=C\c3ccc(Br)cc3)C2=O)cc1` as the molecule, how does the growth read?
The growth was 96.6%.
